Experimental findings from PubChem BioAssay (NCI) are described below.

Holding throughout (test): NCI-60 one-dose screen, 48 h (100 = growth as untreated, 0 = no growth, -100 = all killed)
What all share (conditions): 10 µM unless noted

The subject of assay [1] is T-47D breast.
In assay [2] the test system is BT-549 breast.
Assay [3] relates to MDA-MB-435 melanoma.
The subject of assay [4] is SW-620 colon.
Assay [5] relates to MCF7 breast.
For assay [6], the system named is HCT-116 colon.
Assay [7] has as its system HCC-2998 colon.
For assay [8], the system named is KM12 colon.

The structures appear in SMILES notation. This is part of a sample that, as a whole, favours compounds with a hit. Of some 83,000 tested, about 20% had one in any assay.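 In brief: 96-well plates, 48 h treatment, single concentration, percent growth endpoint.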 Values without a mark were called inactive. Calls of active or inactive are those of the source. The calls were made as follows: active = growth percent below 10; inactive = the rest.

Consider `COc1cccc(/C=C/C(=O)c2sc(Nc3ccc(O)cc3)nc2C)c1`, for which the growth is 90.8% in assay [1]; 14.6% in assay [2]; 88.4% in assay [3]; 110% in assay [4]; 72.2% in assay [5]; 87.4% in assay [6]. Moreover, the growth was 105% in assay [7] and 78.4% in assay [8].

Take `NC(=O)c1ccc2c(c1)OCO2`: the growth was 111% in assay [1]; 110% in assay [2]; 100% in assay [3]; 98% in assay [4]; 95.6% in assay [5]; 101% in assay [6]. Further, the growth in assay [7] was 100%; in assay [8], 103%.

Consider `COc1cc(-c2csc(NC(=O)Nc3ccc(Cl)cc3Cl)n2)cc(OC)c1OC`, for which the growth in assay [1] was 26.6%; in assay [2] it was 38.3%; in assay [3] it was -7.76% (active); in assay [4] it was 28.8%; in assay [5] it was 11.8%; in assay [6] it was 19.3%. Besides, the growth in assay [7] was 60.1%; in assay [8], 24.6%.

Consider `CCCCCCC[C@@H](O)CC(=O)N[C@H](CCCCN)C(=O)N[C@H](Cc1c[nH]c2ccccc12)C(=O)NC(CCCCN)C(=O)N[C@H](CC(C)C)C(=O)N[C@H](Cc1ccccc1)C(=O)N[C@H](CCCCN)C(=O)N[C@H](CCCCN)C(=O)N[C@H](CC(C)C)C(=O)N1CCCC1C(=O)N[C@H](CCCCN)C(=O)N[C@H](Cc1ccccc1)C(=O)N[C@H](CC(C)C)C(=O)N[C@H](Cc1c[nH]cn1)C(=O)N[C@H](CC(C)C)C(=O)N[C@H](C)C(=O)N[C@H](CCCCN)C(=O)N[C@H](CCCCN)C(=O)N[C@H](Cc1ccccc1)C(=O)O` (some centres not stated), for which the growth in assay [1] is -39.9% (active); in assay [2], -43% (active); in assay [3] it was -38.7% (active); in assay [4], -52.2% (active); in assay [5], -23.8% (active); in assay [6] it was -35.7% (active). For the same compound, the growth in assay [7] is -49.2% (active); in assay [8], -63% (active).

`Cc1cc2c(C(C)C)c(O)c(O)c(C=NCCCCC(=O)O)c2c(O)c1-c1c(C)cc2c(C(C)C)c(O)c(O)c(C=NCCCCC(=O)O)c2c1O`: the growth in assay [1] was 53.9%; in assay [2] it was 41.6%; in assay [3], 61%; in assay [4], 37.1%; in assay [5], 32.8%; in assay [6], 33%. Besides, the growth in assay [7] was 40.2%; in assay [8], 25.6%.

Take `O=S(=O)(O)CCl`: the growth was 97.2% in assay [1]; 100% in assay [2]; 108% in assay [3]; 103% in assay [4]; 103% in assay [5]; 103% in assay [6]. The growth is 98.9% in assay [7] and 105% in assay [8].

Take `CCn1c(=O)c2c(=O)c3c4c(oc3oc2c2ccccc21)C(=O)c1ccccc1C4=O`: the growth in assay [1] is -9.96% (active); in assay [2] it was 85.1%; in assay [3] it was 95.9%; in assay [4], 73.5%; in assay [5], 61.9%; in assay [6] it was 34.6%. The growth in assay [7] is 101%; in assay [8] it was 86.6%.

In the case of `COc1cccc2nc(Nc3ccc(NC(=O)c4ccc5ncccc5c4)cc3)ccc12`, the growth in assay [1] was 68%; in assay [2], 69.7%; in assay [3], 88.7%; in assay [4], 97.7%; in assay [5], 70.3%; in assay [6], 84.5%. The growth in assay [7] is 96.4%; in assay [8] it was 65.6%.

For `Cn1c(C(N)=O)cc2c1-c1nc(NC3CCCCC3)ncc1CCC2`, the growth in assay [1] was 105%; in assay [2], 80.7%; in assay [3] it was 96.5%; in assay [4], 89.7%; in assay [5] it was 90.6%; in assay [6], 88.1%. For the same compound, the growth in assay [7] is 97.5%; in assay [8] it was 104%.

For `Nc1nc(-c2ccccc2)cs1`, the growth is 96.7% in assay [1]; 116% in assay [2]; 107% in assay [3]; 108% in assay [4]; 94.4% in assay [5]; 94.8% in assay [6]. For the same compound, the growth in assay [7] was 104%; in assay [8] it was 106%.

`COc1ccc(-c2nc3sccn3c2-c2ccnc(NCCCNS(=O)(=O)c3ccc(C)cc3)n2)cc1`: the growth is -6.34% (active) in assay [1]; 42.5% in assay [2]; 23.4% in assay [3]; 38.6% in assay [4]; 34.3% in assay [5]; 25% in assay [6]. In addition, the growth in assay [7] is 25.9%; in assay [8] it was 20.6%.

With `C#CCC1(c2ccc(F)c(F)c2)NS(=O)(=O)c2ccccc21` (configuration not stated), the growth in assay [1] was 85.4%; in assay [2], 110%; in assay [3], 107%; in assay [4], 108%; in assay [5], 94.1%; in assay [6], 95.5%. Further, the growth in assay [7] and in assay [8] was 102% in each case.

As to `O=S(=O)(NCCCNc1cc(-c2cn(-c3ccccc3)nc2-c2cccc(O)c2)ccn1)c1ccc(Br)cc1`, the growth in assay [1] was 12.5%; in assay [2], 7.68% (active); in assay [3], 9.98% (active); in assay [4] it was 10.7%; in assay [5], 7.31% (active); in assay [6], 9.44% (active). Further, the growth in assay [7] is -62.4% (active); in assay [8], 7.88% (active).

As to `O=S(=O)(NCCCNc1nccc(-c2c(-c3ccccc3)nc3sccn23)n1)c1ccc(F)cc1`, the growth was 7.39% (active) in assay [1]; 54.3% in assay [2]; 16.5% in assay [3]; 53.8% in assay [4]; 31.6% in assay [5]; 25.9% in assay [6]. In addition, the growth is 86.4% in assay [7] and 39.4% in assay [8].
